{"source": "PubChem BioAssay AID2410", "about": "(Southern Research Specialized Biocontainment Screening …, 2010)", "note": "About 2,100 (84%) of roughly 2,500 compounds were called active.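 The calls were made as follows: active = toxic compounds, whose cell viability fell below 70% of untreated control cells; inactive = the rest.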 The set was probably picked from earlier hits. These entries were drawn from the full list. Measured potencies and affinities stand elsewhere.", "data": [{"test": "viability of uninfected HEp-2 cells – cell-based, HTS, cytotoxicity control for RSV inhibitor project, dose response (AID 2410);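 also: cells exposed to compound for six days before readout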", "settings": "HEp-2 viability, luminescence, cytotoxicity counter-screen; series mostly up to 50 µM", "values": [{"smiles": "COCCN(C(=O)CSc1nnc(-c2ccc(C)c(C)c2)o1)c1c(N)n(CC(C)C)c(=O)[nH]c1=O", "outcome": "inactive"}, {"smiles": "COc1ccc2[nH]c3c(=S)nc[nH]c3c2c1", "outcome": "inactive"}, {"smiles": "c1ccc(N2CCN(Cc3nc4ccccc4[nH]3)CC2)nc1", "outcome": "inactive"}, {"smiles": "O=C(OCC(=O)N1CCCC1=O)c1ccc(Cl)cc1[N+](=O)[O-]", "outcome": "inactive"}, {"smiles": "CC(=O)Nc1ccc(NC(=O)C(C)OC(=O)c2ccccc2C(=O)c2ccc(Cl)c([N+](=O)[O-])c2)cc1", "note": "(centres undefined)", "outcome": "inactive"}, {"smiles": "COc1ccc(C(=O)NCC(=O)N/N=C/c2c(C)[nH]c3ccccc23)cc1OC", "outcome": "inactive"}, {"smiles": "COc1cc(O)cc(O)c1C(=O)/C=C/c1ccccc1", "outcome": "inactive"}, {"smiles": "COc1ccc(C(CNC(=S)NCc2ccccc2)N2CCCC2)cc1", "note": "(centres undefined)", "outcome": "inactive"}, {"smiles": "COC(=O)C1=C(C)N(Cc2ccccc2)C(=O)N[C@H]1c1ccc(Br)cc1", "outcome": "inactive"}, {"smiles": "CC(=O)Nc1ccc(C(=O)OCc2ccc(Cl)cc2)cc1", "outcome": "inactive"}, {"smiles": "COc1cc(/C=N/N=C(\\N)c2nonc2N)cc(OC)c1OC", "outcome": "inactive"}, {"smiles": "COc1cccc(/C=N/N=C(\\N)c2nonc2N)c1O", "outcome": "inactive"}, {"smiles": "C/C(N)=C(/C#N)C(=O)COc1ncnc2ccc(Br)cc12", "outcome": "inactive"}, {"smiles": "C/C(N)=C(/C#N)C(=O)COc1ncnc2ccccc12", "outcome": "inactive"}, {"smiles": "C/C(N)=C(/C#N)C(=O)COC(=O)c1cccc(C)c1O", "outcome": "inactive"}, {"smiles": "Cc1c(NC(=O)CN2C(=O)NC3(CCCCC3C)C2=O)cccc1[N+](=O)[O-]", "note": "(centres undefined)", "outcome": "inactive"}, {"smiles": "Fc1cccc(Nc2nc(-c3ccncc3)nc3ccccc23)c1", "outcome": "inactive"}, {"smiles": "COc1ccc(/C(C)=N/NC(=O)CN(c2ccc(OC)cc2)S(=O)(=O)c2ccccc2)cc1", "outcome": "inactive"}, {"smiles": "Cc1nc2nc(-c3ccccc3)nn2c(C)c1Cl", "outcome": "inactive"}, {"smiles": "O=C(c1cc(-c2ccc(Cl)cc2Cl)on1)N1CCOCC1", "outcome": "inactive"}, {"smiles": "Cc1ccc(-c2nc(CCN3C(=O)c4ccccc4C3=O)cs2)cc1", "outcome": "inactive"}, {"smiles": "Cc1ccc2c(n1)sc1c(-c3ccc(Br)cc3)c(C#N)c(N)nc12", "outcome": "inactive"}, {"smiles": "Nc1ccc(Br)c2c1C(=O)c1ccccc1C2=O", "outcome": "inactive"}, {"smiles": "COc1ccc(N(C)C(=O)C2CCCN2S(=O)(=O)c2cccc3nsnc23)c(OC)c1", "note": "(centres undefined)", "outcome": "inactive"}, {"smiles": "COc1ccc(NC(=O)c2cccs2)c([N+](=O)[O-])c1", "outcome": "inactive"}, {"smiles": "COc1ccccc1CNC(=O)C1CCN(S(=O)(=O)c2cccc3nonc23)CC1", "outcome": "inactive"}, {"smiles": "C/C(NC(=O)c1cccc(F)c1)=C1/C(=O)C[C@@H]2[C@H]1C2(C)C", "outcome": "inactive"}, {"smiles": "C/C(N)=C(/C#N)C(=O)CN1C(=O)NC(Cc2c[nH]c3ccccc23)C1=O", "note": "(centres undefined)", "outcome": "inactive"}, {"smiles": "O=C(Nc1ccon1)c1sc2ccccc2c1Cl", "outcome": "inactive"}, {"smiles": "CS(=O)(=O)NNC(=O)c1cc2cc3ccccc3nc2s1", "outcome": "inactive"}, {"smiles": "O=C(Nc1ccc(Cl)cc1)N1CCc2[nH]c3ccccc3c2C1", "outcome": "inactive"}, {"smiles": "CCC(=O)Nc1nc(C)c(-c2csc(Nc3ccccn3)n2)s1", "outcome": "inactive"}, {"smiles": "Cc1cc(Nc2cccc(F)c2)nc(-c2ccccc2O)n1", "outcome": "inactive"}, {"smiles": "Cc1cc(Nc2cccc(Cl)c2)nc(-c2ccccc2O)n1", "outcome": "inactive"}, {"smiles": "CC1CCCN(C(=O)COC(=O)c2ccc3[nH]c4c(c3c2)CCCC4)C1", "note": "(centres undefined)", "outcome": "inactive"}, {"smiles": "Cc1cccc(C)c1N=Cc1c(O)n(-c2nccs2)c(=O)c2ccccc12", "outcome": "inactive"}, {"smiles": "COc1ccccc1NCC(=O)Nc1cc(S(=O)(=O)N2CCOCC2)ccc1N1CCOCC1", "outcome": "inactive"}, {"smiles": "Cc1ccnc(NC(=O)c2cccc(S(=O)(=O)N3CCN(c4ccccc4)CC3)c2)c1", "outcome": "inactive"}, {"smiles": "O=C(NCc1ccccc1Cl)C1CCN(S(=O)(=O)c2cccc3nonc23)CC1", "outcome": "inactive"}, {"smiles": "COc1ccc2o/c(=N\\O)c(C(=O)Nc3ccccc3OC)cc2c1", "outcome": "inactive"}, {"smiles": "COc1ccc(C(=O)N/C(=C/c2cccs2)c2nc3ccccc3[nH]2)cc1OC", "outcome": "inactive"}, {"smiles": "CSc1nc(N2CCOCC2)nc2ccc(C)cc12", "outcome": "inactive"}, {"smiles": "O=C1c2ccccc2C(=O)N1CCCCN(C(=O)c1cc2ccccc2oc1=O)c1ccc(Cl)cc1", "outcome": "inactive"}, {"smiles": "COc1ccccc1CNC(=O)C(NS(=O)(=O)c1cccc2nsnc12)C(C)C", "note": "(centres undefined)", "outcome": "inactive"}, {"smiles": "CCC(C)n1ncn(-c2ccc(N3CCN(c4ccc(OCC5COC(Cn6cncn6)(c6ccc(Cl)cc6Cl)O5)cc4)CC3)cc2)c1=O", "note": "(centres undefined)", "outcome": "inactive"}, {"smiles": "Brc1cnc(N2CCOCC2)nc1N1CCCCC1", "outcome": "inactive"}, {"smiles": "CCOc1ccc(CNC(=O)CCCn2nc(CC)n3c(cc4occc43)c2=O)cc1", "outcome": "inactive"}, {"smiles": "N#Cc1ccccc1Cn1c(=O)oc2ccccc21", "outcome": "inactive"}, {"smiles": "COC(=O)c1ccc(Oc2nc(N3CCCCC3)nc(N3CCOCC3)n2)cc1", "outcome": "inactive"}, {"smiles": "CCCCNC(=O)CC1N=C2c3ccccc3N=C(SCC(=O)Nc3ccc(OC)cc3)N2C1=O", "note": "(centres undefined)", "outcome": "inactive"}, {"smiles": "O=C(/C=C/c1ccc(O)c(O)c1)OC1C(O)CC(OC(=O)/C=C/c2ccc(O)c(O)c2)(C(=O)O)CC1O", "note": "(centres undefined)", "outcome": "inactive"}, {"smiles": "N#Cc1ccccc1NC(=O)c1ccc2c(Cl)c3c(nc2c1)CCCC3", "outcome": "inactive"}, {"smiles": "CC(=O)N1N=C(c2ccc(C)cc2)OC1c1cccnc1", "note": "(centres undefined)", "outcome": "inactive"}, {"smiles": "COc1ccc(-c2nn(-c3ccccc3)cc2/C=N/O)cc1", "outcome": "inactive"}, {"smiles": "OCc1cn(-c2ccccc2)nc1-c1ccc(Br)cc1", "outcome": "inactive"}, {"smiles": "O=[N+]([O-])c1ccc(N/N=C/c2ccccc2)cc1", "outcome": "inactive"}, {"smiles": "CC(Oc1ccc(F)cc1)C(=O)Nc1ccc2ccccc2c1", "note": "(centres undefined)", "outcome": "inactive"}, {"smiles": "Cc1c(C)n(C)c2ccc([N+](=O)[O-])cc12", "outcome": "inactive"}, {"smiles": "O=c1c2sccc2n(Cc2cc(=O)n3ccccc3n2)c(=O)n1-c1ccccc1", "outcome": "inactive"}, {"smiles": "CCN(Cc1nc2ccccc2c(=O)[nH]1)C(=O)c1cc(C2CC2)nn1-c1ccccc1", "outcome": "inactive"}, {"smiles": "CN(Cc1nc2ccccc2c(=O)[nH]1)C(=O)c1cc(C2CC2)nn1-c1ccccc1", "outcome": "inactive"}, {"smiles": "COc1ccccc1/C=C/C(=O)NCC(=O)N/N=C(/C)c1ccc(Cl)cc1", "outcome": "inactive"}, {"smiles": "Cc1nn2c(-c3ccc(F)cc3)ccnc2c1Br", "outcome": "inactive"}, {"smiles": "CC(=O)c1sc(-c2ccccc2Cl)nc1C", "outcome": "inactive"}, {"smiles": "O=C(Nc1ccon1)c1ccc(N2CCCCC2)c([N+](=O)[O-])c1", "outcome": "inactive"}, {"smiles": "c1csc(-c2nc3c4ccccc4c4ccccc4c3[nH]2)c1", "outcome": "inactive"}, {"smiles": "Cc1c(SCCO)c(=O)[nH]c2cc3c(cc12)OCO3", "outcome": "inactive"}, {"smiles": "O=C(/C=C/c1ccc(O)c(O)c1)O[C@@H]1C[C@](O)(C(=O)O)C[C@@H](O)[C@H]1O", "outcome": "inactive"}, {"smiles": "COc1ccc2cc(CN(CCc3ccccc3)Cc3nnnn3Cc3ccco3)c(=O)[nH]c2c1", "outcome": "inactive"}, {"smiles": "CCOC(=O)c1c(C)[nH]c(C(=O)COC(=O)C2(C)CC2(Cl)Cl)c1C", "note": "(centres undefined)", "outcome": "inactive"}, {"smiles": "O=c1nc(Nc2ccc(OCc3ccccc3)cc2)sc2ncccc12", "outcome": "inactive"}, {"smiles": "Cc1csc(N(C)C(=O)CSc2nnc(COc3ccccc3C)o2)n1", "outcome": "inactive"}, {"smiles": "COC(=O)c1ccc(NC2c3ncccc3C(=O)N2Cc2cccs2)cc1", "note": "(centres undefined)", "outcome": "inactive"}, {"smiles": "Cc1[nH]c2ccccc2c1C(=O)CSc1ccccn1", "outcome": "inactive"}, {"smiles": "Cc1ccc(Nc2nc(N3CCOCC3)nc(N3CCOCC3)n2)cc1Cl", "outcome": "inactive"}, {"smiles": "CSc1nc2ccc(Nc3nc(N4CCOCC4)nc(N4CCOCC4)n3)cc2s1", "outcome": "inactive"}, {"smiles": "O=C(c1ccccc1Cl)N1CCN(c2ccccn2)CC1", "outcome": "inactive"}, {"smiles": "CSc1nnc(Cn2c(=O)sc3ccccc32)n1CCc1ccccc1", "outcome": "inactive"}, {"smiles": "CCOC(=O)CSc1nnc(CNC(=O)c2ccc([N+](=O)[O-])cc2)n1C", "outcome": "inactive"}, {"smiles": "C#CCOCCOCCOCCNc1nc(N2CCN(C(=O)CCCCCCCCCCNC(=O)[C@@H]([C@H](C)O)n3cc(C)nn3)CC2)nc(N2CCN(C(=O)CCCCCCCCCCNC(=O)[C@@H]([C@H](C)O)n3cc(C)nn3)CC2)n1", "outcome": "inactive"}, {"smiles": "Cc1ccccc1NC(=O)COC(=O)Cc1ccsc1", "outcome": "inactive"}, {"smiles": "COc1ccc(S(=O)(=O)N2CCN(CCO)CC2)cc1-c1nnc2c3ccccc3c(C)nn12", "outcome": "inactive"}, {"smiles": "Cc1cc(N2C(=O)CC(N3CCN(c4ccc(C(=O)c5cccs5)cc4)CC3)C2=O)no1", "note": "(centres undefined)", "outcome": "inactive"}, {"smiles": "C/C(=N/OCO/N=C(/C)c1ccc(F)cc1)c1ccc(F)cc1", "outcome": "inactive"}, {"smiles": "O=c1c(OC2OC(CO)C(O)C(O)C2OC2OC(CO)C(O)C(O)C2OC2OC(CO)C(O)C(O)C2O)c(-c2ccc(O)c(O)c2)oc2cc(O)cc(O)c12", "note": "(centres undefined)", "outcome": "inactive"}, {"smiles": "CCC(=O)Nc1ccc(C(=O)OCc2ccccc2Cl)cc1", "outcome": "inactive"}, {"smiles": "Cc1ccc(-n2c(=O)c3sccc3n(Cc3cc(=O)n4ccccc4n3)c2=O)cc1F", "outcome": "inactive"}, {"smiles": "COc1ccc(Br)cc1/C=C/C(=O)Nc1ccc2ccccc2c1", "outcome": "inactive"}, {"smiles": "CCOc1cc(/C=N\\Nc2nc(Nc3ccccc3)nc(N3CCOCC3)n2)ccc1OC(=O)c1ccco1", "outcome": "inactive"}, {"smiles": "S=C(NCCc1ccccc1)N/N=C/c1cccc(Cl)c1Cl", "outcome": "inactive"}, {"smiles": "c1ccc2c(c1)OCCc1c-2[nH]c2ccccc12", "outcome": "inactive"}, {"smiles": "COC(=O)c1ccc(Cn2c(CN3CCOCC3)nc3ccccc3c2=O)o1", "outcome": "inactive"}, {"smiles": "CCn1c(=NC(=O)c2ccco2)sc2cccc(F)c21", "outcome": "inactive"}, {"smiles": "CC(=NCc1ccco1)C1=C(O)c2ccccc2C1=O", "outcome": "inactive"}, {"smiles": "Cn1nnc(-c2ccc(OCc3ccccc3F)cc2)n1", "outcome": "inactive"}, {"smiles": "CC/C(=N\\Nc1ccc([N+](=O)[O-])cc1)c1ccccc1", "outcome": "inactive"}, {"smiles": "COC(=O)c1cc2n3ccccc3c(C)c(-c3ccccc3)c-2c1C(=O)OC", "outcome": "inactive"}, {"smiles": "CCOc1ccc2nc(NC(=O)C(CCSC)NS(=O)(=O)c3cccs3)sc2c1", "note": "(centres undefined)", "outcome": "inactive"}, {"smiles": "O=C(CSc1ccccn1)Nc1nc2c(ccc3ccccc32)s1", "outcome": "inactive"}, {"smiles": "Cc1ccc(-c2nc3c(c(=O)c4ccccc4n3C)c(=O)n2Cc2ccco2)cc1", "outcome": "inactive"}, {"smiles": "COc1ccc(Cn2c(-c3ccccc3C)nc3c(c(=O)c4ccccc4n3C)c2=O)cc1", "outcome": "inactive"}, {"smiles": "COCCn1c(-c2ccccc2Cl)nc2c(c(=O)c3ccccc3n2C)c1=O", "outcome": "inactive"}, {"smiles": "COCCn1c(-c2cccc(Br)c2)nc2c(c(=O)c3ccccc3n2C)c1=O", "outcome": "inactive"}, {"smiles": "Nn1c(COc2ccccc2)nc2ccccc2c1=O", "outcome": "inactive"}]}]}
